# The list is not random: actives were taken first. Their share in the collection is about 2.4%.
# TLR9-MyD88 block: inhibitors of human TLR9-MyD88 binding | AID 504734 | 340,000 compounds, 0.21% hits | inhibition, % at 4.98 µM | CHO BLA complementation TLR9-MyD88, CCF4 FRET ratio | Q9NR96+Q99836;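 active means inhibition above the mean over all tested compounds plus 3 SD, cut at about 21% in these data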;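 further: 0% = DMSO only wells and 100% = clavulanate BLA inhibitor control wells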
# TLR4-MyD88 BLA: inhibitors of human TLR4-MyD88 binding | O00206+Q99836 | inhibition, % at 8.4 µM | 200,000 compounds, 0.18% hits | HeLa CL3-4 TLR4/MyD88 BLA complementation, FRET ratio; in the data active means inhibition above about 25%;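 further: 0% = vehicle and 100% = reference inhibitor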
# HSF1 inhib: HSF1 inhibition | activity change, negative = inhibition, % at 7.5 µM (by protocol) | 300,000 compounds, 0.77% hits | NIH3T3-HGL HSE-luciferase, MG132-induced, luminescence 8 h; stronger effect = lower value;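 active means more than half of replicate wells show activity change below -50%, luminescence cut by over half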;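 further: luciferase reports HSF-1 transcriptional activity via heat shock element; 0% = median of DMSO wells and -100% = zero luminescence signal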
# NOD2-RIPK2 inh: inhibitors of human NOD2-RIPK2 interaction. O43353. CHO BLA complementation NOD2-RIPK2, CCF4 ratio. inhibition, % at 4.98 µM. 360,000 compounds, 0.38% hits. AID 624267; in the data active means inhibition above about 21%;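 further: 0% = vehicle only and 100% = reference blocker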
# Target sequence (O43353 whole entry, looked up): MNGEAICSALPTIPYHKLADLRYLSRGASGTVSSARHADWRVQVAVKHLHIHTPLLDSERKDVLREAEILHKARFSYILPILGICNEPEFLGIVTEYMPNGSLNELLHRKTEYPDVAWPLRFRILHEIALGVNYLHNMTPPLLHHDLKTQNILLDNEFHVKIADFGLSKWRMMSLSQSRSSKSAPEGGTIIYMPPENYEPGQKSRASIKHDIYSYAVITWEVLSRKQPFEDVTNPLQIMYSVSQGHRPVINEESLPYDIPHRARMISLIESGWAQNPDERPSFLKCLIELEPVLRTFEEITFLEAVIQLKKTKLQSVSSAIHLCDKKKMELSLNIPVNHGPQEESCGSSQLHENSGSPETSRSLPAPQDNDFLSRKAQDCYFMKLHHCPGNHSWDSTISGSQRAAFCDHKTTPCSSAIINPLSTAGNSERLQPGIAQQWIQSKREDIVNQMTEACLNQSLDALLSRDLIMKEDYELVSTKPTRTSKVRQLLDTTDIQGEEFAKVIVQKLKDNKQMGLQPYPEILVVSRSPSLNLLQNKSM
# HSF1 activator: increases HSF-1 driven luciferase reporter signal; NIH3T3-HGL HSF-1 luciferase reporter, MG132, 8 h; 100% = twice DMSO control signal; activation, % at 9 µM; AID 504408; 300,000 compounds, 1.7% hits;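 active means mean replicate activation of at least 50% with a set share of replicates each reaching 50%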;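 further: 0% = median of the neutral control wells and 100% = twice that signal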
# Active calls of the source: *; . = not tested or not shown.
SMILES,TLR9-MyD88 block,TLR4-MyD88 BLA,HSF1 inhib,NOD2-RIPK2 inh,HSF1 activator
CCn1c(NC(=S)Nc2ccccc2)nc2ccccc21,-7,3,-60*,-6,-69
COc1cccc(CC(=O)Nc2ccc(S(=O)(=O)Nc3nccs3)cc2)c1,7,.,.,-3,.
COc1cccc(/C=C2\SC(=S)N(CCCC(=O)N3CCCCC3)C2=O)c1,-6,.,23,-7,55*
COc1ccc(NC(=O)NNC(=O)c2cc3occc3n2C)c(OC)c1,-1,.,82,5,133*
O=C(NC1CCCC1)C(c1ccccc1)N(Cc1cccnc1)C(=O)Cc1cccs1 (stereo not drawn),-11,-7,17,-2,55*
COc1cc(=O)[nH]c(SCC(=O)Nc2nc3c(s2)CCCC3)n1,2,.,-86*,-6,-89
CCCCCCN1CC(=O)N2[C@@H](Cc3c([nH]c4ccccc34)C2(C)C)C1=O,-6,.,-51*,-7,-58
COc1cccc(CN(C)C(=O)c2ccc(COc3ccc(Cl)cc3)cc2)c1OC,3,.,31,6,55*
CCCCNC(=O)C[C@@H]1C[C@@]2(C(=O)OCC)CCCC=C2N(Cc2ccccc2)C1=O,.,.,.,-11,.
Cc1nn(C(C)(C)C)c(C)c1/C=N/OC(=O)Nc1ccc(Cl)cc1,-2,.,-92*,-10,-92
CCc1cc2c(-c3ccccc3)cc(=O)oc2cc1OC(C)C(=O)O (stereo not drawn),-8,.,-10,-11,3
COc1ccc(CN2C(=NC(=O)CCC3CCCC3)SC3CS(=O)(=O)CC32)cc1 (stereo not drawn),-12,.,-71*,6,-78
CCCCSc1ncc(C(=O)OCC)c(N)n1,-1,-6,31,-6,64*
Cc1cc(C(=O)COC(=O)c2ccco2)c(C)n1Cc1ccco1,11,-2,-75*,-8,-78
COc1ccc(NC(=O)C[C@H]2C(=O)N(C3CCCCC3)C[C@@H]2CSC)cc1,2,.,.,-3,.
Cc1cc(/C(N)=N/OC(=O)c2cccc(Cl)c2)no1,.,.,20,-6,28
Cn1c(=O)cc(OCCCC(=O)NC2CCCC2)c2ccccc21,1,-4,23,-2,56*
CCCNC(=O)Cn1cnc2sc(C(=O)Nc3ccc4c(c3)OCO4)c(C)c2c1=O,-9,-4,3,-8,17
c1coc(CN(Cc2cccs2)Cc2nnnn2C2CCCCC2)c1,-2,-5,10,-1,17
CCN(CC(=O)NC(C)(C)C)C(=O)c1cccc(S(=O)(=O)N2CC3(C)CC2CC(C)(C)C3)c1 (stereo not drawn),2,.,.,-2,.
O=C(Cc1cn(-c2ccccc2)nc1-c1ccccc1)N1CCCCC1,-7,.,-11,-15,-26
C[C@]12C=CC(=O)C=C1CC[C@@H]1C2C(O)C[C@@]2(C)C1CC[C@]2(O)C(=O)COC(=O)CCC(=O)NC(CC(=O)O)C(=O)O (stereo partly drawn),-12,.,-49,-14,-49
COC(=O)C1=NN(C(=O)c2ccc(C)cc2)C(O)(c2ccc(Cl)cc2)C1 (stereo not drawn),.,18,120,.,147*
CCOc1cc(CN2CCC(N3CCC(C(=O)NC4CC4)CC3)CC2)ccc1O,-3,.,.,1,.
CC(=O)Nc1ccc(-c2ccnc3c2CC(C)(C(=O)Nc2ccc(C(C)C)cc2)O3)cc1 (stereo not drawn),.,.,.,4,.
SMILES,TLR9-MyD88 block,TLR4-MyD88 BLA,HSF1 inhib,NOD2-RIPK2 inh,HSF1 activator
Cn1ccc(C(=O)N/N=C/c2ccncc2)n1,-3,.,35,-7,78*
FC(F)(F)c1cccc(NC(=S)NNC(=S)NCc2ccccc2)c1,-9,0,8,3,16
CCN1CC(CN(C)Cc2nc(COc3ccccc3)no2)CC1=O (stereo not drawn),1,1,23,-7,55*
C/C(CC(=O)Nc1ccc(C)c(Cl)c1)=N\NC(=O)c1cccc(O)c1,-14,.,32,-3,45
O=C(N/N=C/C=C/c1ccco1)c1ccccc1Cl,8,-10,42,-5,69*
CCOC(=O)c1c(C)[nH]c(C(=O)OCC(=O)Nc2cc(Cl)ccc2OC)c1C,1,2,25,-6,53*
Cc1n[nH]c(C)c1CCOc1ccc(C(C)C)cc1,-3,8,47,-6,100*
COc1ccc(C2=NN(C)C(=NCc3ccccc3)SC2)cc1,2,-1,22,-79,53*
O=C(CCS(=O)(=O)c1ccccc1)N(CCCN1CCOCC1)c1nc2c(F)cccc2s1,4,.,141,9,161*
